Data from ChEMBL document CHEMBL1157539, “Thousands of chemical starting points for antimalarial lead identification” (Nature, 2010).

Key:
Assay type in all cases: functional
Plasmodium falciparum [1] = assay: GSK_TCMDC: Inhibition of Plasmodium falciparum 3D7 in whole red blood cells, using parasite LDH activity as an index of growth. Test compounds present at 2uM
Plasmodium falciparum [2] = assay: GSK_TCMDC: Inhibition of Plasmodium falciparum Dd2 in whole red blood cells, using parasite LDH activity as an index of growth. Test compounds present at 2uM
HepG2 = assay: GSK_TCMDC: Percent inhibition of human HepG2 cell line. Test compounds present at 10uM.

Compound | Inhibition (Plasmodium falciparum [1]) [%] | Inhibition (Plasmodium falciparum [2]) [%] | Inhibition (HepG2) [%]
COc1ccc2nccc([C@H](O)CN3CCC(NCc4nc5cccc(F)c5[nH]4)CC3)c2c1.O=C(O)C(=O)O | 98 | 0 | 0
Cc1cccc2nc(-c3cccc(-c4cccc(NC(=O)c5cccnc5)c4)c3)[nH]c12 | 100 | 56 | 28
Cc1ccc(C(=O)NCC2CCN(c3ccc(C(F)(F)F)cc3NC(=O)c3ccco3)CC2)cn1 | 91 | 73 | 9
O=C(Nc1cccc(-c2nn3ccccc3c2-c2ccnc(Nc3cccc(N4CCCC4=O)c3)n2)c1)c1cc(F)ccc1F | 99 | 51 | 59
O=C(C=Cc1ccc(Cl)c(Cl)c1)NCCCCCN1CCCC(CCCNS(=O)(=O)c2cccc3cccnc23)C1 (configuration not stated) | 96 | 16 | 37
Cn1cc(C2CCN(CCCCCNC(=O)/C=C/c3ccc(Cl)c(Cl)c3)CC2)c2cc(O)ccc21 | 94 | 0 | 11
O=C(NCCOc1ccccc1)[C@H](Cc1ccccc1)Nc1ccnc(NCC2CCCCC2)n1.O=C(O)C(F)(F)F | 96 | 73 | 80
COc1cc(Nc2ccnc3ccc(C(F)(F)F)cc23)cc(OC)c1OC | 100 | 100 | 15
Cc1cc(CNCCCCCCCNCc2ccc(Cl)cc2)ccc1O | 97 | 0 | 13
CN(C)CCNCc1ccc(-c2cccc(-c3nc4ccccc4[nH]3)c2)cc1.O=C(O)C(F)(F)F | 100 | 63 | 31
Br.CCCCC(NCC)c1ccc(OCCOc2ccc(C(CCCC)NCC)cc2)cc1 (configuration not stated) | 100 | 99 | 100
CS(=O)(=O)c1ccc(CNCc2ccc(-c3cccc(-c4nc5cc(F)ccc5[nH]4)c3)cc2)cc1.O=C(O)C(F)(F)F | 100 | 74 | 33
CCOc1cc(C(=O)Nc2cccnc2)ccc1-c1nc2cc(Cl)c(Cl)cc2[nH]1 | 100 | 70 | 9
O=C(O)c1ccc(NC(=O)C2CC(=O)N(Cc3ccc(Cl)cc3)C(=Nc3ccc(Cl)cc3)S2)cc1 (configuration not stated) | 99 | 95 | 0
Cc1cc(N[C@@H](Cc2ccccc2)C(=O)Nc2ccccc2)nc(NCCc2ccc(F)cc2)n1.O=C(O)C(F)(F)F | 96 | 81 | 26
CC1(C)N=C(N)N=C(N)N1c1ccccc1.Cl | 98 | 1 | 16
CCCCCCOc1ccc(C(=O)NCCC2CCN(CCCCCNC(=O)C=Cc3ccc(Cl)c(Cl)c3)CC2)cc1 | 99 | 10 | 13
C[C@H](Cc1ccc(C[C@@H](C)NCC(O)c2cc(Cl)c(N)c(Cl)c2)cc1)NCC(O)c1cc(Cl)c(N)c(Cl)c1 (some centres not stated) | 98 | 50 | 26
N=c1c2nc(-c3c(F)cccc3Cl)[nH]c(=O)c2[nH]c(=O)n1-c1ccccc1 | 95 | 0 | 52
Cc1cccc2nc(-c3cccc(-c4cccc(CNCc5cccc(N)c5)c4)c3)[nH]c12.O=C(O)C(F)(F)F | 100 | 73 | 14

Compound | Inhibition (Plasmodium falciparum [1]) [%] | Inhibition (Plasmodium falciparum [2]) [%] | Inhibition (HepG2) [%]
CCCCCCn1c(Sc2ccc(C#N)c([N+](=O)[O-])c2)nnc1-c1ccc(Cl)cc1 | 93 | 48 | 23
O=C(O)C(F)(F)F.O=[N+]([O-])c1cccc(CNCC2CCN(Cc3ccc4ccccc4c3)CC2)c1 | 100 | 42 | 18
COc1cc(Nc2nccc(N3CCC(NC(=O)C4COc5ccccc5O4)C3)n2)cc(OC)c1OC (configuration not stated) | 90 | 58 | 5
CCC[C@@H]([C@@H](CC(C)C)C(=O)N[C@@H](CCC/N=C(/N)NS(C)(=O)=O)C(=O)Nc1nccs1)N(O)C=O | 95 | 41 | 10
O=C(O)C(F)(F)F.O=S(=O)(NCCN1CCCC1)c1cccc(-c2ccc(CNC3Cc4ccccc4C3)cc2)c1 | 99 | 74 | 79
CCn1c(-c2nonc2N)nc2c(-c3cccc(NC(=O)NC45CC6CC(CC(C6)C4)C5)c3)ncc(OCCCN)c21.O=C(O)C(F)(F)F | 94 | 63 | 100
Fc1cc(Cl)ccc1Nc1ccnc2cc(-c3ccc(CN4CCSCC4)o3)ccc12 | 100 | 99 | 17
O=C(/C=C/c1ccc(Cl)c(Cl)c1)NCCCCCN1CCC(C(=O)Nc2ccc(Cl)c(Cl)c2)CC1 | 98 | 0 | 73
CS(=O)(=O)CCNc1nccc(N2CCc3ncnc(Nc4ccc(OCc5cccc(F)c5)c(Cl)c4)c3C2)n1 | 100 | 100 | 8
Cl.NC1=NC(c2ccccc2)N(c2ccccc2)C(N)=N1 (configuration not stated) | 96 | 85 | 0
COC(=O)C(NC(=O)NC1CCN(c2ccnc(Nc3ccc(F)cc3)n2)C1)c1ccccc1 (configuration not stated) | 87 | 8 | 11
CCN(c1ccc(F)cc1)S(=O)(=O)c1cc(Br)cc2c1N(C(=O)C1CC1)CC2 | 88 | 79 | 0
COc1ccc2nccc([C@@H](O)CN3CCC(NCc4cc5cccc(O)c5c(=O)[nH]4)CC3)c2c1.Cl | 99 | 66 | 8
CCCCCCCCCCN1C(=O)C2C(CCCCNC(C)=O)NC3(C(=O)N(Cc4ccc(C(C)(C)C)cc4)c4ccccc43)C2C1=O (configuration not stated) | 86 | 65 | 3
CN1CCC(N(Cc2ccc(-c3ccc(C(F)(F)F)cc3)cc2)C(=O)Cn2c(SCc3cccc(F)c3F)cc(=O)c3c2CCC3)CC1.O=C(O)C(O)C(O)C(=O)O | 89 | 83 | 50
COc1ccc(NC(=O)[C@H](Cc2ccccc2)Nc2cc(C)nc(Nc3ccccc3)n2)cc1.O=C(O)C(F)(F)F | 100 | 92 | 0
Clc1cccc(CNC2CCN(CC3CCCCC3)CC2)c1.O=C(O)C(F)(F)F | 97 | 24 | 4
CCOc1c(Br)cc(Br)cc1CNCCCCNc1nc2ccccc2[nH]1 | 100 | 37 | 25
Br.CC(C)(C)c1ccc(OCCCON2C(N)=NC(N)=NC2(C)C)cc1 | 93 | 76 | 77
O=C(NC1CCN(Cc2ccc3c(c2)OCCO3)CC1)c1ccc(-c2cccc(Cl)c2)s1.O=C(O)C(F)(F)F | 93 | 9 | 46

Compound | Inhibition (Plasmodium falciparum [1]) [%] | Inhibition (Plasmodium falciparum [2]) [%] | Inhibition (HepG2) [%]
COc1cccc(NC(=O)NC2CCN(CCCCCNC(=O)/C=C/c3ccc(Cl)c(Cl)c3)CC2)c1 | 100 | 8 | 14
CC1(C)NC(N)=NC(=N)N1OCc1cc(Cl)cc2c1OCOC2.Cl | 95 | 64 | 65
COc1cc(Br)ccc1N1CCN(CCCCNC(=O)c2ccc(NC(=O)c3ccc(Cl)cc3)cc2)CC1.Cl | 96 | 33 | 55
O=C(NC1CC1)c1ccc(N2CCCC(COc3ccccc3F)C2)nc1 (configuration not stated) | 87 | 92 | 8
Cc1[nH]c(C)c(-c2ccc(OCCOc3ccc(C(F)(F)F)cn3)cc2)c(=O)c1Br | 97 | 97 | 25
COc1ccc(CN(C)CCCc2ccc(NC(=O)c3cc4ccccc4[nH]3)cc2)cc1OC.O=C(O)/C=C/C(=O)O | 97 | 31 | 39
Nc1c(-c2ccc(C(=O)NCCNCc3ccccc3)cc2)cnn1-c1ccc(C(F)(F)F)cc1.O=C(O)C(F)(F)F | 85 | 2 | 23
CCOc1ccc2c(c1)N(C(=O)C=Cc1ccccc1)C(C)(C)c1ssc(=S)c1-2 | 83 | 77 | 3
Br.CN(CCON1C(=N)N=C(N)NC1(C)C)c1ccccc1 | 97 | 93 | 64
O=C(Nc1ccc(OC2CCN(Cc3ccccc3)CC2)c(Cl)c1)c1ccc(F)cc1.O=C(O)C(F)(F)F | 94 | 92 | 30
O=C(Nc1cccc(C(F)(F)F)c1)c1cccc(S(=O)(=O)NC2CCN(CC3CCCCC3)C2)c1.O=C(O)C(F)(F)F (configuration not stated) | 100 | 45 | 37
COc1cccc(CNC(=O)NC2CCN(c3ccnc(Nc4ccc(F)cc4)n3)C2)c1 (configuration not stated) | 94 | 64 | 20
CN1CCC(C(=O)N(Cc2ccc(-c3ccc(CNCCc4ccccc4)cn3)cc2)Cc2cccc(F)c2)CC1.O=C(O)C(F)(F)F | 90 | 80 | 30
O=C(NCC1CCN(Cc2ccc3c(c2)OCCO3)C1)c1cc(-c2ccccc2F)cs1.O=C(O)C(F)(F)F (configuration not stated) | 95 | 0 | 18
O=C(Nc1cccc(-c2ccc(-c3nc4cc(C(F)(F)F)ccc4[nH]3)cc2)c1)c1ccoc1 | 98 | 42 | 76
O=C(Nc1cncc(NC(=O)c2ccc(Cl)c(Cl)c2)c1)c1ccc(Cl)c(Cl)c1 | 100 | 70 | 12
CS(=O)(=O)N1CC2(CCN(CCC(NC(=O)NCc3ccc(Cl)c(Cl)c3)c3ccc(Cl)c(Cl)c3)CC2)c2ccccc21 (configuration not stated) | 89 | 59 | 19
COc1ccc2nccc([C@@H](O)CN3CCC(NCCOc4ccccc4C(F)(F)F)CC3)c2c1.O=C(O)C(=O)O | 98 | 95 | 2
Cc1ccccc1CN1CCCN(Cc2ccc(C(=O)Nc3ccc(Cl)cc3)cc2)CC1.O=C(O)C(F)(F)F | 93 | 15 | 48
